Measurements from the supplement of paper PMC9694430.
Structures can show the parent of a compound that is named as a salt.

Experiments:
Assay in all cases: thermal shift delta Tm vs DMSO control; higher = stronger stabilization (binding)
Settings in all cases: 12.5 µM; protein concentration 2 µM
LOC_OS04G57630-cb004 = test system: LOC_OS04G57630-cb004
Summary of the method: (§1)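 Rice kinase domain constructs were expressed in E. coli, purified, and tested by differential scanning fluorimetry with compound added in DMSO. Each well of a 96-well plate held 19.5 μl of 2 μM kinase in 100 mM potassium phosphate pH 7.5, 150 mM NaCl, 10% glycerol and 5 × SYPRO Orange, and fluorescence was read from 25°C to 95°C at 0.05°C/s. The melting temperature shift is the mean of triplicates, taken against protein with DMSO alone after Boltzmann fitting.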

LOC_OS05G07850-cb002 = test system: LOC_OS05G07850-cb002
Summary of the method: as §1

LOC_OS05G16824-cb004 = test system: LOC_OS05G16824-cb004
Summary of the method: as §1

LOC_OS05G28520-cb001 = test system: LOC_OS05G28520-cb001
Summary of the method: as §1

LOC_OS05G30820-cb001 = test system: LOC_OS05G30820-cb001
Summary of the method: as §1

LOC_OS05G43570-cb004 = test system: LOC_OS05G43570-cb004
Summary of the method: as §1

LOC_OS06G16330-cb003 = test system: LOC_OS06G16330-cb003
Summary of the method: as §1

LOC_OS06G22820-cb001 = test system: T1, LOC_OS06G22820-cb001
T1 sequence (whole entry): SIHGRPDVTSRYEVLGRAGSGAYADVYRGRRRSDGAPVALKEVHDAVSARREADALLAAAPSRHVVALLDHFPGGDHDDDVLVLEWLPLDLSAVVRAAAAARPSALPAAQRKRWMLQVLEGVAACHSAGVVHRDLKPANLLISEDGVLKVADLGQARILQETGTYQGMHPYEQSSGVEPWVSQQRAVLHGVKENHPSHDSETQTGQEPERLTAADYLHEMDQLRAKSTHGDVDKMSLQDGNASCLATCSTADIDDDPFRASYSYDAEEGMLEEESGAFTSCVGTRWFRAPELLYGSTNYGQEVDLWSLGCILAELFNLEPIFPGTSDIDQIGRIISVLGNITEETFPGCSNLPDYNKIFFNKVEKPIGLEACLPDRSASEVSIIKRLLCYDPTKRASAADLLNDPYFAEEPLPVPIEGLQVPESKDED
Summary of the method: as §1

LOC_OS07G06570-cb004 = test system: LOC_OS07G06570-cb004
Summary of the method: as §1

LOC_OS07G07230-cb001 = test system: LOC_OS07G07230-cb001
Summary of the method: as §1

Chain of LOC_OS06G16330-cb003 (as listed by the source): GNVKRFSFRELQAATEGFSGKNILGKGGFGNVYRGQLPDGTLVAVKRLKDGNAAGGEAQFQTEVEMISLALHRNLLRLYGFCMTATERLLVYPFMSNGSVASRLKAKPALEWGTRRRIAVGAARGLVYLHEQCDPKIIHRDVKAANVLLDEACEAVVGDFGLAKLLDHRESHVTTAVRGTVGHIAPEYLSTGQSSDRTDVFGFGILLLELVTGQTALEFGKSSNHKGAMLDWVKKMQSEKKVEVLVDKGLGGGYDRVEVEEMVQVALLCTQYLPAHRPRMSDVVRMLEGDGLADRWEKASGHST

Row | Compound | thermal shift delta Tm (LOC_OS04G57630-cb004) | thermal shift delta Tm (LOC_OS05G07850-cb002) | thermal shift delta Tm (LOC_OS05G16824-cb004) | thermal shift delta Tm (LOC_OS05G28520-cb001) | thermal shift delta Tm (LOC_OS05G30820-cb001) | thermal shift delta Tm (LOC_OS05G43570-cb004) | thermal shift delta Tm (LOC_OS06G16330-cb003) | thermal shift delta Tm (LOC_OS06G22820-cb001) | thermal shift delta Tm (LOC_OS07G06570-cb004) | thermal shift delta Tm (LOC_OS07G07230-cb001)
1 | COc1ccc(CNC(=O)Nc2ncc([N+](=O)[O-])s2)cc1 | -0.18 °C | -0.24 °C | 0.88 °C | 1.04 °C | 0.63 °C | 0.59 °C | 0.38 °C | 0.52 °C | 0.68 °C | 0.25 °C
2 | C[C@H](NC(=O)/C(C#N)=C/c1cccc(Br)n1)c1ccccc1 | -1.13 °C | -0.94 °C | -17.3 °C | -0.45 °C | 0.31 °C | -0.67 °C | -1.56 °C | 0.13 °C | 0.17 °C | -0.47 °C
3 | COCCNCc1ccc(-c2cc3nccc(Oc4ccc(NC(=O)C5(C(=O)Nc6ccc(F)cc6)CC5)cc4F)c3s2)nc1 [Sitravatinib (MGCD516)] | 7.89 °C | 14.5 °C | 10.7 °C | 7.64 °C | 0.29 °C | 0.73 °C | 9.07 °C | 0.6 °C | 0.67 °C | -0.46 °C
4 | COc1cc2ncnc(Nc3cccc(Cl)c3F)c2cc1OC(=O)N1CCN(C)C[C@H]1C | 0.65 °C | 9.1 °C | -0.19 °C | 0.6 °C | 0.5 °C | 0.72 °C | 2.26 °C | 0.6 °C | 1.12 °C | 0.94 °C
5 | O=C1Cc2c([nH]c3ccc(Br)cc23)-c2ccccc2N1 [Kenpaullone] | 2.67 °C | 7.41 °C | 3.07 °C | 1 °C | 2.18 °C | 1.21 °C | 2.59 °C | 0.96 °C | -0.23 °C | 0.05 °C
6 | Cc1nc(Nc2cnn(C3CCNCC3)c2)nc2c1N(C)C(=O)c1cc3ccccc3cc1N2C | 0.88 °C | 6.28 °C | 3.82 °C | 0.38 °C | 0.47 °C | 0.33 °C | 1.66 °C | 0.22 °C | 0.49 °C | 0.2 °C
7 | Cn1cc(/C=C2\C(=O)Nc3cccnc32)c2ccccc21 | 2.07 °C | 9.12 °C | 10.2 °C | 0.86 °C | 0.81 °C | 0.41 °C | 7.67 °C | 0.62 °C | 1.66 °C | 0.42 °C
8 | O=C1NC(=O)/C(=C/c2ccc(-c3ccc(F)cc3O)o2)S1 | 1.54 °C | 6.53 °C | 3.79 °C | 1.52 °C | 1.01 °C | 2.03 °C | 3.28 °C | 2.41 °C | 1.83 °C | 0.13 °C
9 | COc1nccc(-c2c(-c3ccc(F)cc3)ncn2C2CCC(O)CC2)n1 (stereo not given) | 0.18 °C | -0.01 °C | 1.52 °C | 0.58 °C | 0.26 °C | 0.65 °C | 0.57 °C | 0.43 °C | 0.69 °C | -0.08 °C
10 | C=CC(=O)Nc1cccc(Oc2nc(Nc3ccc(N4CCN(C)CC4)cc3)ncc2Cl)c1 | 1.97 °C | 11.6 °C | 8.96 °C | 4.43 °C | 1.14 °C | 0.72 °C | 5.65 °C | 0.76 °C | 0.79 °C | 1.03 °C
11 | CCN1/C(=C/C(C)=O)Sc2ccc(OC)cc21 | -0.02 °C | 2.71 °C | 0.06 °C | 0.32 °C | 0.33 °C | 0.34 °C | -0.18 °C | 0.54 °C | 0.57 °C | 0.23 °C
12 | Cc1ccc([N+](=O)[O-])cc1S(=O)(=O)N(C)/N=C/c1cnc2ccc(Br)cn12 | 1.58 °C | 1.88 °C | 3.43 °C | 1.13 °C | 0.85 °C | 1.49 °C | 7.74 °C | 0.41 °C | 1.41 °C | 0.94 °C
13 | Cc1ccc(F)c(NC(=O)Nc2ccc(-c3cccc4[nH]nc(N)c34)cc2)c1 [Linifanib (ABT-869)] | 0.74 °C | 4.63 °C | 1.86 °C | 0.75 °C | 0.85 °C | 0.9 °C | 3.55 °C | 0.6 °C | 0.72 °C | 0.93 °C
14 | Cc1c(Cn2c(C)nc3c(C(=O)O)cc(N4CCOCC4)cc32)cccc1C(F)(F)F | -0.06 °C | -0.15 °C | -2.15 °C | -0.07 °C | 0.36 °C | 0.33 °C | -0.16 °C | 0.35 °C | 1.32 °C | 0.5 °C
15 | COc1ccc(-c2ccc3ncc4c(c3c2)n(-c2ccc(N3CCNCC3)c(C(F)(F)F)c2)c(=O)n4C)cn1 | 0.96 °C | 10.2 °C | 2.52 °C | 0.28 °C | 0.54 °C | 0.36 °C | 4.63 °C | 0.38 °C | 0.59 °C | 0.06 °C
16 | Cc1ccc(NC(=O)c2ccc(CN3CCN(C)CC3)cc2)cc1Nc1nc(-c2cccnc2)cs1 [Masitinib (AB1010)] | -0.19 °C | 0.62 °C | -4.62 °C | 0.59 °C | 0.34 °C | 0.52 °C | -0.18 °C | 0.52 °C | 0.98 °C | 0.23 °C
17 | Cc1cc(C(C)Nc2ccccc2)c2nc(N3CCOCC3)cc(=O)n2c1 (stereo not given) | -0.32 °C | 0.35 °C | -2.9 °C | 0.25 °C | 0.38 °C | 0.22 °C | 0.32 °C | 0.59 °C | 0.64 °C | 0.53 °C
18 | CCCCNc1ncc(-c2ccc(CN3CCOCC3)cn2)c(NC2CCC(O)CC2)n1 (stereo not given) | 4.09 °C | 9.44 °C | 8.95 °C | 0.2 °C | 0.7 °C | 0.43 °C | 9.08 °C | 0.1 °C | 0.37 °C | 0.71 °C
19 | COc1ccc2c(c1)[C@]1(C[C@H]1c1ccc3c(/C=C/c4ccc(CN5C[C@@H](C)O[C@@H](C)C5)cc4)n[nH]c3c1)C(=O)N2 | 7.27 °C | 12.3 °C | 9.09 °C | 0.02 °C | -0.63 °C | 0.5 °C | 11.6 °C | 0.46 °C | 0.63 °C | -0.28 °C
20 | N=C(N)NC(=N)NCCc1ccccc1 [Phenformin HCl] | 0.25 °C | -0.02 °C | -6.46 °C | 0.39 °C | 0.48 °C | 0.27 °C | -0.35 °C | 0.41 °C | 0.53 °C | -0.03 °C
21 | CN1CCC(COc2cnc(-c3cccc(Cn4nc(-c5cccc(C#N)c5)ccc4=O)c3)nc2)CC1 | 0.46 °C | 0.61 °C | -1.27 °C | 0.69 °C | 0.42 °C | 0.46 °C | 0.55 °C | 0.49 °C | 1.28 °C | 0.18 °C
